Bioassay records as filed in PubChem BioAssay.
tim10-1 inh: growth inhibitors of tim10-1 mutant yeast, primary screen, luminescence, uHTS; S. cerevisiae tim10-1 ts strain growth, BacTiter-Glo, 24 h; inhibition, % at 20 µM; 330,000 compounds, 2.2% hits;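 active = inhibition of at least 40%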;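 also: mutant grown at 25 °C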
SKKanGAS inh: S. pyogenes SKKanGAS growth inhibitors in kanamycin, primary screen, streptokinase expression inhibitor project, SKKanGAS strain, BacTiter-Glo luminescence | inhibition, % at 7.5 µM | AID 1662, 2009 | 6 h | 300,000 compounds, 1.3% hits;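 active = mean replicate score, as percent of positive control median, at least 50; inconclusive = mean below 50 but one replicate at or above 50; inactive = mean and every replicate below 50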;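 also: strain carries kanamycin resistance gene driven by streptokinase promoter and grows in 40 µg/ml kanamycin; loss of luminescence reflects streptokinase promoter inhibition or plain growth inhibition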
PfHsp90 yeast 2: growth inhibition of PfHsp90-expressing yeast, primary screen, antimalarial PfHsp90 inhibitor project, S. cerevisiae, BacTiter-Glo luminescence, single point, set 2. BacTiter-Glo ATP, 48 h; yeast lacking PDR1 and PDR3 efflux regulators. AID 504621, 2011. inhibition, % at 9.4 µM. 310,000 compounds, 0.32% hits;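 active = every replicate shows inhibition above about 80%, whatever the replicate mean, limit read from the data; inconclusive = mean inhibition reaches the set limit but some replicate falls short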
tim23-1 inh: growth inhibitors of tim23-1 mutant yeast, primary screen, luminescence, uHTS; S. cerevisiae tim23-1 growth, BacTiter-Glo luminescence, 24 h; inhibition, % at 20 µM; 330,000 compounds, 1.3% hits; AID 463212, 2010;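 active = growth inhibition of the mutant yeast at or above 50%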;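 also: temperature-sensitive mutant grown at 25 °C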
EBI2 block: EBI2 receptor antagonists, beta-arrestin recruitment, primary screen, cell-based, luminescence, 7a,25-OHC stimulation, uHTS; G-protein coupled receptor 183 (Homo sapiens), P32249; 7a,25-OHC stimulated; inhibition, % at 5 µM; 360,000 compounds, 0.81% hits; AID 651636, 2012; in the data active = inhibition above about 38%;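 also: enzyme fragment complementation signal reports receptor beta-arrestin coupling in cells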
Target sequence (P32249 whole entry, looked up, the tested form may be a part): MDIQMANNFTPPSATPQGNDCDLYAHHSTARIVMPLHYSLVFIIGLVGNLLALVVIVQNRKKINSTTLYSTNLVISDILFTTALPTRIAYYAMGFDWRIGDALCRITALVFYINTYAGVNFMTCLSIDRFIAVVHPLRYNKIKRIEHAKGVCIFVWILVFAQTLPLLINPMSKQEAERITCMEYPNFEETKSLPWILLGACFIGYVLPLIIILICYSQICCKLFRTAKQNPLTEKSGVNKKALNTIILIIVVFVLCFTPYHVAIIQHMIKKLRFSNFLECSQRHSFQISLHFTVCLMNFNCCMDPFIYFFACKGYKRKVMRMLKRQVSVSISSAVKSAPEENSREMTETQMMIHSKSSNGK
TIM10 inh: growth inhibitors of isogenic TIM10 control yeast, primary screen, counter-screen for tim10-1 yeast inhibitor project, luminescence, uHTS. 330,000 compounds, 1.4% hits. inhibition, % at 10 µM. S. cerevisiae TIM10 strain growth, BacTiter-Glo luminescence, 24 h;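 active = inhibition of 40% or more at the single tested concentration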;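 also: wild-type TIM10 isogenic control strain grown at permissive 25 °C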
TIM10 conf: growth inhibitors of wild-type TIM10 yeast, confirmation, counter-screen for tim10-1 synthetic lethality project, single concentration, luminescence, S. cerevisiae. shares compounds with TIM10 inh. S. cerevisiae tim10 strain growth, BacTiter-Glo luminescence, 24 h. inhibition, % at 10 µM. 4,600 compounds, 63% hits. AID 463215, 2010;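 active = inhibition of yeast growth at or above a set limit in either of two replicates at 10 µM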; also: this counterscreen used the strain with wild-type TIM10
Large screens that a line does not name were inactive (follow-up assays come after a bar, where shown). Rows were chosen to be rich in hits. Some 4.7% of all compounds tested hit in one or more screens of this group.

Cc1ccc(Sc2cnn(-c3ccccc3)c(=O)c2Cl)cc1	TIM10 inh 51.7 | TIM10 conf 45.9
CCSc1ncc(/C=N/Nc2ccccc2)n1C	none
O=C(O)C1CCCC2CN3CCc4c([nH]c5ccccc45)C3C(O)C21 (configuration not stated)	none
Cc1ccc(-c2ccc(CN3C(CC(C)C)C(=O)N(Cc4cn(CC5CCCCC5)nn4)CCS3(=O)=O)cc2)cc1 (configuration not stated)	none (no result: tim10-1 inh, SKKanGAS inh, PfHsp90 yeast 2, tim23-1 inh, TIM10 inh)
COc1cc(C=NNc2ccccc2)ccc1OC(=O)c1ccccc1	none (no result: tim10-1 inh, SKKanGAS inh, PfHsp90 yeast 2, tim23-1 inh, TIM10 inh)
CCOc1ccccc1OC(=O)CN1C(=O)c2ccccc2C1=O	none
CCn1c(CNc2ccc(Cl)cc2)nnc1SCC(=O)OC1CCCCC1	TIM10 inh 45 | TIM10 conf inactive
COc1ccc(/C=C/C(=O)Nc2ccc(NC(C)=O)cc2)cc1S(=O)(=O)N1CCOCC1	TIM10 inh 96 | TIM10 conf inactive
O=C(COC(=O)c1ccccc1Nc1ccc(SC(F)F)cc1)NC1CC1	TIM10 inh 51.1 | TIM10 conf 37.0
Cc1ccc2c(C)c(C(=O)NCCc3ccco3)oc2c1C	TIM10 inh 97 | TIM10 conf inactive
CCCCOc1c(Br)cc(/C=C2\N=C(C)OC2=O)cc1OCC	TIM10 inh 49.2 | TIM10 conf inactive
Cc1cc(C)c(NS(=O)(=O)c2cccc3cccnc23)c(C)c1	none
CCOc1cc(/C=N/NC(=O)COc2ccccc2C)ccc1OC(=O)c1cccs1	TIM10 inh 40.6 | TIM10 conf inactive
CSc1ccc(C2C(C(=O)c3ccco3)=C(O)C(=O)N2c2nnc(SC)s2)cc1 (configuration not stated)	none
Cc1cc2ncn(/N=C/c3ccc([N+](=O)[O-])o3)c2cc1C	TIM10 inh 56.7 | TIM10 conf 56.0
CC1(C(=O)NS(=O)(=O)Cc2ccccc2)CCN1C(=O)C1(c2ccc(Cl)cc2)CCC1 (configuration not stated)	none (no result: tim10-1 inh, SKKanGAS inh, PfHsp90 yeast 2, tim23-1 inh, TIM10 inh)
COc1ccc(CNS(=O)(=O)c2ccc3c(c2)N(C(C)=O)CCO3)cc1	TIM10 inh 46 | TIM10 conf inactive
O=c1[nH]cnc2c1ncn2C1OC(CO)CC1F (configuration not stated)	none (no result: tim10-1 inh, SKKanGAS inh, PfHsp90 yeast 2, tim23-1 inh, TIM10 inh)
C#CCSc1n[nH]c(-c2ccco2)n1	none
COC(=O)c1cccc(NC(=O)NC23CC4CC(CC(C4)C2)C3)c1	TIM10 inh 48 | TIM10 conf 38
O=C(Cc1cc2ccccc2o1)NCc1ccc(F)cc1	none
COC(=O)[C@@H](NC(=O)NCCC1=CCCCC1)C(C)C	TIM10 inh 49.1 | TIM10 conf inactive
c1ccc(-c2nnc3sc(CN4CCc5ccccc54)cn23)cc1	TIM10 inh 42 | TIM10 conf inactive
CCc1ccccc1NC(=S)N(CCN1CCCCC1)Cc1ccco1	none
CCOc1ccc(N(CC(=O)Nc2nccs2)S(=O)(=O)c2c(C)[nH]c(=O)[nH]c2=O)cc1	none
COc1cccc(/C=N/NC(=O)c2ccoc2C)c1	none
Cc1cc(N/N=C/c2ccccc2O)c2ccccc2n1	TIM10 inh 58.9 | TIM10 conf 26.6
O=C(Nc1ncn[nH]1)c1ccc([N+](=O)[O-])cc1[N+](=O)[O-]	TIM10 inh 43 (no result: PfHsp90 yeast 2) | TIM10 conf inactive
COC(=O)c1ccc(OCC2c3cc(OC)c(OC)cc3CCN2C(=O)c2ccco2)cc1 (configuration not stated)	none (no result: PfHsp90 yeast 2)
CC1(C)NC(=O)N(CCOCCOc2c(Cl)cc(Cl)cc2Cl)C1=O	none
CC(=O)NC(c1ccccc1)c1nc(-c2cccs2)cs1 (configuration not stated)	none (no result: tim10-1 inh, SKKanGAS inh, PfHsp90 yeast 2, tim23-1 inh, TIM10 inh)
Cc1ccc(S(=O)(=O)N2C[C@H]3C(=O)C[C@@H](c4ccc(Cl)cc4)N(S(=O)(=O)c4ccccc4C)[C@H]3C[C@H]2c2ccc(Cl)cc2)cc1	none (no result: tim10-1 inh, SKKanGAS inh, PfHsp90 yeast 2, tim23-1 inh, TIM10 inh)
CC(C)(C)c1cc(NC(=O)Nc2ccc(Cl)cc2Cl)no1	TIM10 inh 42 | TIM10 conf 43
CN(C)CCCN(Cc1ccccc1)C(=S)Nc1ccc(SC(F)F)cc1	none
Cc1ccc(C(=O)/C=C/Nc2ccccn2)cc1	TIM10 inh 43 | TIM10 conf inactive
Cc1ccc2oc(=O)c3cc(C(=O)NCCCN4CCc5ccccc5C4)sc3c2c1	TIM10 inh 55 | TIM10 conf inactive
O=C(/C=C/c1ccccc1)Nc1scc(-c2ccccc2)c1C(=O)O	none (no result: tim10-1 inh, tim23-1 inh, TIM10 inh)
COc1cc(/C=C(\C#N)C(=O)Nc2cccc3ncccc23)cc(OC)c1OC	TIM10 inh 42.0 | TIM10 conf inactive
CN1CCOCCOc2ccccc2OCCOCC1	TIM10 inh 58 | TIM10 conf inactive
CCc1ccccc1NC(=S)N(Cc1ccco1)C(C)c1cccs1 (configuration not stated)	TIM10 inh 81 | TIM10 conf inactive
C=CCn1c(N/N=C/c2ccc(O)cc2)nc2ccccc2c1=O	TIM10 inh 45 | TIM10 conf 32
CC(C)(C)c1cc(NC(=O)Nc2ccc(Br)cc2Cl)no1	TIM10 inh 42 | TIM10 conf 41
CSCCC(NS(=O)(=O)c1ccc(C)c(C(=O)O)c1)C(=O)O (configuration not stated)	none (no result: PfHsp90 yeast 2)
Cc1ccc(/C=C/C(=O)c2cc(Br)ccc2OC(=O)c2ccco2)cc1	TIM10 inh 46.5 | TIM10 conf 43.6
O=C(COC(=O)c1ccc([N+](=O)[O-])s1)Nc1ccc(F)cc1	TIM10 inh 74.0 (no result: SKKanGAS inh) | TIM10 conf 76.9
CC(=O)OCCCN1C(=O)c2cccc3cc(Br)cc(c23)C1=O	TIM10 inh 61.1 (no result: PfHsp90 yeast 2, EBI2 block) | TIM10 conf inactive
CC(C)c1ccc(/C=N/NC(=O)c2nnn(-c3nonc3N)c2CN2CCOCC2)cc1	none
Cc1ccc(C)c(OCCC(=O)N2CCN(S(=O)(=O)c3ccc([N+](=O)[O-])cc3)CC2)c1	TIM10 inh 53.1 (no result: SKKanGAS inh) | TIM10 conf inactive
CCC(=O)N1c2ccccc2[C@@H](N(C(C)=O)c2ccccc2)C[C@H]1C	none
COC(=O)c1ccc(Cl)c(NC(=O)NC23CC4CC(CC(C4)C2)C3)c1	none
C/C=C(/C)C(=O)OC1c2c(ccc3ccc(=O)oc23)OC(C)(C)C1OC(C)=O (configuration not stated)	TIM10 inh 42 | TIM10 conf inactive
O=c1oc(CCO)cc2ccc(Br)cc12	none (no result: SKKanGAS inh)
